Data published in PubChem BioAssay (Tox21).
Several values for one entry are separate records, joined by “and”; a condition that tells them apart may be missing. Equal entries are not always repeated. Some structures have more than one record in an assay (separate samples or runs), and their calls can disagree. Activity calls are given as the source filed them. Where a call stands in place of a potency, no number is given. The call rests on the fitted dose curve; in most records, active means well fitted activation curve with a large enough effect in the repeat runs; inconclusive means weak or mixed curves; inactive means flat fitted curve, though single readings scatter.
Potency means the concentration at half of the fitted maximal effect.

Test: A CellTox Green Cytotoxicity Assay to monitor cytotoxicity in HEK293 cells - 0 hour (AID 1224869); further: nearly all actives have a fitted effect of over 50% in size
Conditions: CellTox Green fluorescence; series mostly up to 76.8 µM
Description: National Center for Advancing Translational Sciences [NCATS]
NIH Chemical Genomics Center [NCGC]
U.S. Environmental Protection Agency [EPA]
National Institutes of Environmental Health Sciences [NIEHS]
National Toxicology Program [NTP]
Cell-based models are critical for drug discovery. Determining the natural cytotoxic effects resulting from test compounds is an essential research activity. A CellTox Green Cytotoxicity Assay to monitor cytotoxicity in real time of continues cell culture during 40 hours of the compound treatment was used to screen Tox21 10K library compounds in Hek293 cells. CellTox Green Cytotoxicity Assay is a nonlytic, homogeneous, biofluorescent method to measure cytotoxicity in cell culture after experimental manipulation. The assay system uses a proprietary asymmetric cyanine dye that is excluded from viable cells but preferentially stains the dead cell's DNA. […] Viable cells produce no appreciable increases in fluorescence. Therefore, the fluorescence signal produced by the binding interaction with dead cell DNA is proportional to cytotoxicity.
The mixture of Hek293 cell suspension and reagents were dispensed at 600cells/6 ul/well in 1536-well tissue culture treated black solid bottom plates using a Multidrop dispenser. After the assay plates were incubated at a 37 C/5% CO2 incubator for 5 hours, 23 nL of compounds dissolved in DMSO, positive and negative controls was transferred to the assay plate by a pintool work station. The plates were incubated at 37 C for 40 hours. The fluorescence intensity were measured at 0h, 8h, 16h, 24h, 32h and 40h time points using ViewLux plate reader during compound treatment.
In the case of `O=C(O)c1cc(=O)[nH]c(=O)[nH]1`, the Potency is reported as “inactive”. For `O=C(O)COCCN1CCN(C(c2ccccc2)c2ccc(Cl)cc2)CC1` (stereo not given), the Potency was “inactive”. For `Nc1ccc(O)c(N)c1`, the Potency was “inactive”. With `CCO[Si](CCCNC(N)=O)(OCC)OCC` the Potency was “inactive”. With `CCCCCCCC/C=C\CCCCCCCC(=O)O` the Potency was “inactive”. With `COC(=O)C(C)Oc1ccc(Oc2ncc(C(F)(F)F)cc2Cl)cc1` (stereo not given) the Potency was “inactive”. For `Cc1cccc(Nc2ccccc2C(=O)O)c1C`, the Potency was “inactive”. In the case of `CC(C)[C@@H]1CC[C@@H](C)CC1=O`, the Potency is reported as “inactive”. With `C=C[Si](OCCOC)(OCCOC)OCCOC` the Potency was “inactive”. In the case of `NCCS(=O)(=O)O`, the Potency is reported as “inactive”. In the case of `c1ccc2c(c1)ccc1cc3c(ccc4ccccc43)cc12`, the Potency is reported as “inactive”. In the case of `c1ccc2c(c1)[nH]c1ccccc12`, the Potency is reported as “inactive”. For `CN(Cc1cnc2nc(N)nc(N)c2n1)c1ccc(C(=O)N[C@@H](CCC(=O)O)C(=O)O)cc1`, the Potency was “inactive”. In the case of `C=CN1CCCC1=O`, the Potency is reported as “inactive”. With `O=C(O)CCCCCCCCCCCC(=O)O` the Potency was “inactive”. With `Cc1ccc(C)c(O)c1` the Potency was “inactive”. With `CCC/C=C/C=O` the Potency was “inactive”. With `Oc1c(Cl)ccc(Cl)c1Cl` the Potency was “inactive”. For `Cc1ccc(C(C)(C)C)cc1`, the Potency was “inactive”. In the case of `CCC(=O)O[C@H]1[C@H](O[C@@H]2[C@@H](C)[C@H](O[C@H]3C[C@@](C)(OC)[C@@H](O)[C@H](C)O3)[C@@H](C)C(=O)O[C@H](CC)[C@@](C)(O)[C@H](O)[C@@H](C)C(=O)[C@H](C)C[C@@]2(C)O)O[C@H](C)C[C@@H]1N(C)C`, the Potency is reported as “inactive”. With `C/C=C/C(=O)N(CC)c1ccccc1C` the Potency was “inactive”. In the case of `CC/C=C\C/C=C\C/C=C\CCCCCCCC(=O)O`, the Potency is reported as “inactive”. For `O=Cc1ccccc1C=O`, the Potency was “inactive”. In the case of `Brc1nc2ccccc2s1`, the Potency is reported as “inactive”. With `c1ccc2cc3ccccc3cc2c1` the Potency was “inactive”. For `CC(C)(C)c1cccc(C(C)(C)C)c1O`, the Potency was “inactive”. In the case of `CC1(C)NC(=O)N(c2ccc([N+](=O)[O-])c(C(F)(F)F)c2)C1=O`, the Potency is reported as “inactive”. For `Cc1ccc(S(=O)(=O)O)cc1C`, the Potency was “inactive”. For `NCCN`, the Potency was “inactive”. In the case of `[O-]/[N+](=N\O)c1ccccc1`, the Potency is reported as “inactive”. With `O=[Se](O)O` the Potency was “inactive”. In the case of `COc1cc([C@H]2Oc3cc([C@H]4Oc5cc(O)cc(O)c5C(=O)[C@@H]4O)ccc3O[C@@H]2CO)ccc1O`, the Potency is reported as “inactive and 15.1 µM (active)”. For `O=C(CCCN1CCC(O)(c2ccc(Cl)cc2)CC1)c1ccc(F)cc1`, the Potency was “inactive”. With `OC[C@@H](O)[C@@H](O[C@@H]1O[C@H](CO)[C@H](O)[C@H](O)[C@H]1O)[C@H](O)[C@@H](O)CO` the Potency was “inactive”. For `CC1=CC(C)(C)Nc2ccccc21`, the Potency was “inactive”. For `Nc1ccc(N)c(Cl)c1`, the Potency was “inactive and 38.9 µM (active)”. For `IC(I)I`, the Potency was “inactive”. With `CC1(C)OC(=O)NC1=O` the Potency was “inactive”. For `CCC(Cc1c(I)cc(I)c(N)c1I)C(=O)O` (stereo not given), the Potency was “inactive”. In the case of `C[N+](C)(C)CCO`, the Potency is reported as “inactive”.
